In PubChem BioAssay (Tox21):
Records with an inconclusive call do not appear. Activity calls are given as the source filed them. Unless noted, the call rests on the fitted dose curve; in most records, active means well fitted curve in the direction sought with a large enough effect in the repeat runs; inconclusive means weak or mixed curves; inactive means no such curve, though single readings can be large; an effect the other way counts as inactive or inconclusive.

How the values were obtained:
[1] = qHTS assay to identify small molecule agonists of the peroxisome proliferator-activated receptor delta (PPARd) signaling pathway - cell viability counter screen (AID 743211); further: nearly all actives have a fitted effect of over 55% in size
Procedure, shortened: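 Tox21 library compounds, delivered in DMSO, were incubated 17 h with PPARd-bla HEK293H cells; cytotoxicity was taken from CellTiter-Glo luminescence read 30 min after reagent addition.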

[2] = target: Peroxisome proliferator-activated receptor delta (Homo sapiens) (UniProt Q03181); assay: qHTS assay to identify small molecule agonists of the peroxisome proliferator-activated receptor delta (PPARd) signaling pathway (AID 743212; calls by dose curve)
Sequence of Peroxisome proliferator-activated receptor delta (Homo sapiens) (Q03181 whole entry, looked up): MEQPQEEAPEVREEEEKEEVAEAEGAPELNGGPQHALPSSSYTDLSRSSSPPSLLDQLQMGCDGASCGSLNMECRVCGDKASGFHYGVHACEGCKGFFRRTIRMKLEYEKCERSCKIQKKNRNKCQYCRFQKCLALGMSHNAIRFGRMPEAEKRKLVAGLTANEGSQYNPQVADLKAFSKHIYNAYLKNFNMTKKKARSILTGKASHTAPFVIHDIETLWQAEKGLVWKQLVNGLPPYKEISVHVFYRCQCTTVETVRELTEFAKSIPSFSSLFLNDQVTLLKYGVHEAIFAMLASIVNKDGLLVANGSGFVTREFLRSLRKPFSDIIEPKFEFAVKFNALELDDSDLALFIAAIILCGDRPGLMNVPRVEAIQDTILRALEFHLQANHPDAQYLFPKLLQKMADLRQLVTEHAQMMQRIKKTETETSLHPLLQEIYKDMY
Procedure, shortened: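 Read-out: beta-lactamase FRET fluorescence after 2 h room-temperature incubation with LiveBLAzer B/G substrate. Cells were HEK293H carrying a UAS-bla reporter for PPARd, treated at 37 C with DMSO-dissolved compounds.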

[3] = qHTS assay to identify small molecule antagonists of the peroxisome proliferator-activated receptor delta (PPARd) signaling pathway - cell viability counter screen (AID 743213); further: nearly all actives have a fitted effect of over 50% in size
Procedure, shortened: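 Cytotoxicity counter screen: CellTiter-Glo luminescence read 30 min after addition, in the same wells as the reporter assay. There, PPARd UAS-bla HEK293H cells (3000/well) were treated 17 h at 37 C with compound and 300 nM L165041.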

[4] = target: Bile acid receptor (Homo sapiens) (UniProt Q96RI1); assay: qHTS assay to identify small molecule antagonists of the farnesoid-X-receptor (FXR) signaling pathway (AID 743217; active means well fitted inhibition curve with a large enough effect in the signal ratio in the repeat runs, not every such curve was filed as active; the % refers to the signal ratio)
Sequence of Bile acid receptor (Homo sapiens) (Q96RI1 whole entry, looked up): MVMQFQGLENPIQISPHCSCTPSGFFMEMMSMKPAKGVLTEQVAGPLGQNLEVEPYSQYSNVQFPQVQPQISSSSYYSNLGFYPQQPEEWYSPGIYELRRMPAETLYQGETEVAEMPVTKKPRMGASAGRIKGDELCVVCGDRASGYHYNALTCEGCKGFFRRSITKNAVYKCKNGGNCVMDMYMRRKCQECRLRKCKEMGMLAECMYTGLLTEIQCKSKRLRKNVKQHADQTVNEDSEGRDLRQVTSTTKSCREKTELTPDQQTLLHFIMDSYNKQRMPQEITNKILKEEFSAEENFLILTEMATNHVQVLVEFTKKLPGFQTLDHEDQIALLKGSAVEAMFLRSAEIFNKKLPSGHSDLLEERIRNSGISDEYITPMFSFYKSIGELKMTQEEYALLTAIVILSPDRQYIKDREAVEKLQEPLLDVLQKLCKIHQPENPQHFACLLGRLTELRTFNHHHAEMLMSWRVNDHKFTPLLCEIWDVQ
Procedure, shortened: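 Test compounds are pin-transferred onto FXR-bla HEK 293T cells, then chenodeoxycholic acid is added at 50 uM final. After 16 h at 37 °C, LiveBLAzer B/G substrate is applied for 2 h at room temperature and fluorescence read.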

[5] = qHTS assay to identify small molecule agonists of the farnesoid-X-receptor (FXR) signaling pathway - cell viability counter screen (AID 743218); further: nearly all actives have a fitted effect of over 45% in size
Procedure, shortened: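 Quantitative HTS counter screen measuring ATP-based viability via CellTiter-Glo luminescence in HEK 293T cells carrying a UAS-driven beta-lactamase reporter, after 16 h compound exposure at 37 C.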

[6] = target: Bile acid receptor (Homo sapiens) (UniProt Q96RI1); assay: qHTS assay to identify small molecule agonists of the farnesoid-X-receptor (FXR) signaling pathway (AID 743220; active means well fitted activation curve with a large enough effect in the signal ratio in the repeat runs, not every such curve was filed as active; the % refers to the signal ratio)
Procedure, shortened: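 FXR-UAS-bla HEK 293T cells carrying a UAS-driven beta-lactamase reporter were plated for 5 h at 37C/5% CO2, then exposed to DMSO-dissolved Tox21 10K compounds for 16 h at 37C. A LiveBLAzer B/G FRET substrate was loaded for 2 h at room temperature before fluorescence reading.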

[7] = qHTS assay to identify small molecule antagonists of the farnesoid-X-receptor (FXR) signaling pathway - cell viability counter screen (AID 743221; active means well fitted cell-killing curve with a large enough effect in the repeat runs, not every such curve was filed as active; further: nearly all actives have a fitted effect of over 50% in size)
Procedure, shortened: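 Cytotoxicity is taken from ATP luminescence (CellTiter-Glo, 30 min, room temperature) in FXR-bla HEK 293T cells previously incubated 16 h at 37 C with compound and chenodeoxycholic acid at 50 uM final.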

[8] = target: Vitamin D3 receptor (Homo sapiens) (UniProt P11473); assay: qHTS assay to identify small molecule agonists of the vitamin D receptor (VDR) signaling pathway (AID 743222; calls by dose curve)
Sequence of Vitamin D3 receptor (Homo sapiens) (P11473 whole entry, looked up): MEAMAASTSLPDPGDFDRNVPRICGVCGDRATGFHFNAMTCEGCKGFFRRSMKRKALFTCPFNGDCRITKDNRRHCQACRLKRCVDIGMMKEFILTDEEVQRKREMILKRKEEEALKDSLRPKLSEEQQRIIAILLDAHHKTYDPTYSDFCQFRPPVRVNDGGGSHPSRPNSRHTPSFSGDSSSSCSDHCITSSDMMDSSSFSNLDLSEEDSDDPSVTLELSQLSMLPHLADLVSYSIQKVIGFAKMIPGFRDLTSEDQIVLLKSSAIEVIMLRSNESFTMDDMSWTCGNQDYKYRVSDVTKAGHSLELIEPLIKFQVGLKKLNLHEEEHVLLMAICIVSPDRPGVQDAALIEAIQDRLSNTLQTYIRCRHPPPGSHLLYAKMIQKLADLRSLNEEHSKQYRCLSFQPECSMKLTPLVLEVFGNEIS
Procedure, shortened: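 Tox21 cell reporter format: VDR-bla line, 16 h compound exposure in 5% CO2 at 37C, then fluorescence intensity after 2 h with LiveBLAzer B/G FRET substrate.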

[9] = target: Vitamin D3 receptor (Homo sapiens) (UniProt P11473); assay: qHTS assay to identify small molecule antagonists of the vitamin D receptor (VDR) signaling pathway (AID 743223; active means well fitted inhibition curve with a large enough effect in the signal ratio in the repeat runs, not every such curve was filed as active; the % refers to the signal ratio)
Procedure, shortened: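 Quantitative HTS in VDR-bla reporter cells stimulated with 1alpha,25-dihydroxyvitamin D3, 3 nM final. Compound exposure 16 h, 37C, 5% CO2. Read-out: beta-lactamase FRET substrate fluorescence, 2 h RT.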

[10] = qHTS assay to identify small molecule agonists of the vitamin D receptor (VDR) signaling pathway - cell viability counter screen (AID 743224); further: series mostly up to about 63 µM; nearly all actives have a fitted effect of over 50% in size
Procedure, shortened: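 CellTiter-Glo viability readout on VDR-bla cells, measured after 16 h of compound treatment at 37C in the same wells.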

[11] = qHTS assay to identify small molecule antagonists of the vitamin D receptor (VDR) signaling pathway - cell viability counter screen (AID 743225); further: nearly all actives have a fitted effect of over 50% in size
Procedure, shortened: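 Same-well multiplex: following 16 h treatment of HEK 293T cells carrying a UAS-driven beta-lactamase reporter with compound and agonist (3 nM final), and a 2 h FRET substrate step, CellTiter-Glo was added and luminescence read after 30 min.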

[12] = qHTS assay to identify small molecule agonists of the NFkB signaling pathway (AID 1159509; active means well fitted curve in the direction sought with a large enough effect in the signal ratio in the repeat runs, not every such curve was filed as active; the % refers to the signal ratio; further: series mostly up to about 61 µM)
Procedure, shortened: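 Readout: FRET fluorescence, 405 nm excitation, 460/530 nm emission; beta-lactamase expression disrupts FRET. Cells: ME-180 stably carrying NF-kB-driven bla reporter. Compound exposure 5 hr, 37 C, 5% CO2.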

[13] = qHTS assay to identify small molecule agonists of the NFkB signaling pathway - cell viability counter screen (AID 1159515; calls by dose curve; further: series mostly up to about 61 µM; nearly all actives have a fitted effect of over 55% in size)
Procedure, shortened: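 Tox21 library compounds were tested for cytotoxicity against NFkB-bla ME-180 cells during a 5 hr exposure at 37 C. CellTiter-Glo luminescence served as the viability read-out.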

[14] = qHTS assay to identify small molecule agonists of the endoplasmic reticulum stress response signaling pathway (AID 1159516; active means well fitted activation curve with a large enough effect in the signal ratio in the repeat runs, not every such curve was filed as active; the % refers to the signal ratio)
Procedure, shortened: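 Fluorescence at 460 and 530 nm (405 nm excitation) reports beta-lactamase from an ER stress response element in HeLa cells treated 5 hr at 37 C.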

[15] = target: Nuclear receptor ROR-gamma (Homo sapiens) (UniProt P51449); assay: qHTS assay to identify small molecule antagonists of the retinoid-related orphan receptor gamma (ROR-gamma) signaling pathway (AID 1159521)
Procedure, shortened: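 Inducible-expression reporter assay: doxycycline (1 uM final) switched on RORγ in CHO cells bearing a ROR response element-luciferase construct, with test compounds present from 2 h beforehand. Decreased luminescence after 16 h defined antagonist activity.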

[16] = qHTS assay to identify small molecule agonists of the AP-1 signaling pathway - cell viability counter screen (AID 1159525; calls by dose curve; further: nearly all actives have a fitted effect of over 55% in size)
Procedure, shortened: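 Same-well cytotoxicity counter screen of the Tox21 10K library in ME-180 cells. The readout is ATP-dependent luminescence after 5 h compound treatment. Data are normalised to DMSO and tetra n-octyl ammonium bromide controls.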

[17] = qHTS assay to identify small molecule agonists of the AP-1 signaling pathway (AID 1159526; calls by dose curve)
[18] = qHTS assay to identify small molecule agonists of the endoplasmic reticulum stress response signaling pathway - cell viability counter screen (AID 1159517; calls by dose curve)
Procedure, shortened: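 Steps: seed 1,500 ESRE-bla HeLa cells per well; incubate overnight at 37 C, 5% CO2; add compounds in DMSO for 5 hr; run FRET substrate 2 hr RT; add CellTiter-Glo, wait 30 min, read luminescence.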

[19] = target: Peroxisome proliferator-activated receptor delta (Homo sapiens) (UniProt Q03181); assay: qHTS assay to identify small molecule antagonists of the peroxisome proliferator-activated receptor delta (PPARd) signaling pathway (AID 743215; active means well fitted inhibition curve with a large enough effect in the signal ratio in the repeat runs, not every such curve was filed as active; the % refers to the signal ratio;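 further: cells stimulated with agonist L165041 at 300 nM final during compound exposure; series mostly up to about 62 µM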)
Procedure, shortened: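 Here, a reporter line (HEK293H, beta-lactamase under a UAS) measures PPARd signaling. Compounds are tested against agonist L165041 at 300 nM final concentration over 17 h at 37 C, with fluorescence read after substrate.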

[20] = qHTS assay to identify small molecule antagonists of the retinoid-related orphan receptor gamma (ROR-gamma) signaling pathway - cell viability counter screen (AID 1159520); further: nearly all actives have a fitted effect of over 50% in size
Procedure, shortened: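 Tet-on ROR gamma CHO cells were given compounds for 2 hr, then doxycycline hyclate at 1 uM final, and incubated 16 hr at 37 C. Viability was measured as ATP content by CellTiter-Glo luminescence.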

Measured: Potency

Nc1cc(S(=O)(=O)O)ccc1S(=O)(=O)O
not listed: [18] | [19] | [20]
inactive: all other assays above

OC(CCN1CCCCC1)(c1ccccc1)c1ccccc1
not listed: [2] | [4] | [6] | [8] | [9] | [10] | [19] | [20]
inactive: all other assays above

COCCOCCOCCOC
not listed: [2] | [6] | [16] | [19] | [20]
inactive: all other assays above

CC(=O)OC[C@H]1O[C@@H](OC(C)=O)[C@H](OC(C)=O)[C@@H]1OC(C)=O
not listed: [3] | [6] | [15] | [16]
inactive: all other assays above

CCCCCCCCCCCCC
not listed: [1] | [3] | [5] | [6] | [9] | [15] | [18] | [19]
inactive: all other assays above

C=CCOc1cc(Cl)ccc1C(=O)NCCN(CC)CC
not listed: [2] | [3] | [4] | [6] | [20]
inactive: all other assays above

CCCCC(C)C(=O)O (stereo not drawn)
not listed: [4] | [6] | [11] | [14]
inactive: all other assays above

CN=C(NC#N)NCCSCc1csc(N=C(N)N)n1
not listed: [4] | [6] | [9] | [14] | [15]
inactive: all other assays above

c1ccc(CNc2ncnc3nc[nH]c23)cc1
not listed: [2] | [14] | [19]
inactive: all other assays above

C1CCN2C[C@@H]3C[C@@H](CN4CCCC[C@@H]34)[C@H]2C1
not listed: [4] | [6] | [14] | [15]
inactive: all other assays above

CCCCCCCC/C=C\CCCCCCCC(=O)OC[C@@H](O)[C@H]1OC[C@H](O)[C@H]1O
not listed: [4] | [6] | [11] | [14] | [15] | [16]
inactive: all other assays above

CCNC(=O)NCCCOc1cccc(CN2CCCCC2)c1
not listed: [4] | [6] | [9] | [14] | [15]
inactive: all other assays above

CC(C)COC(=O)/C=C/c1ccccc1
not listed: [14] | [20]
inactive: all other assays above
